Reference: PubChem BioAssay (NCI)
This is part of a sample that, as a whole, favours compounds with a hit. Of some 79,000 tested, about 15% had one in any assay. Unmarked numbers belong to inactive results. The source made the active and inactive calls. Rule as the data show it: active = growth inhibition above about 70%; inactive = the rest.

What was measured:
[1] = NCI Yeast Anticancer Drug Screen. Data for the rad50 strain (AID 155);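 also: 0% = growth of vehicle-only cultures of the same strain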; settings: S. cerevisiae rad50 strain growth inhibition; at 50.0 µM; stronger effect = higher value
Outline: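 DNA repair mutant yeast, compound exposure, growth read-out; inhibition is taken relative to vehicle.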

[2] = NCI Yeast Anticancer Drug Screen. Data for the mec2-1 strain (AID 157); settings: S. cerevisiae mec2-1 strain, at 50.0 µM, stronger effect = higher value
Outline: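 Strain: mec2-1 (DNA repair/cell cycle alteration). Compound exposure, then growth measured; inhibition expressed relative to vehicle.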

[3] = NCI Yeast Anticancer Drug Screen. Data for the sgs1 mgt1 strain (AID 161);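 also: 0% = growth of cultures given vehicle only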; settings: S. cerevisiae sgs1 mgt1 strain, at 50.0 µM, stronger effect = higher value
Outline: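 Inhibition of yeast growth, normalised to vehicle-treated controls, is reported for a strain bearing genetic alterations in DNA damage repair.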

[4] = NCI Yeast Anticancer Drug Screen. Data for the cln2 rad14 strain (AID 165);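 also: 0% = growth equal to vehicle treated cultures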; settings: S. cerevisiae cln2 rad14 strain, at 50.0 µM, stronger effect = higher value
Outline: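 Compounds are applied to the cln2 rad14 yeast strain, and growth is then compared with that of vehicle-treated cultures to give inhibition.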

[5] = NCI Yeast Anticancer Drug Screen. Data for the bub3 strain (AID 167); settings: S. cerevisiae bub3 mutant strain, at 50.0 µM, stronger effect = higher value
Outline: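 In this screen, a yeast mutant lacking normal mitotic checkpoint function is challenged with compound. Relative growth versus vehicle gives the inhibition value.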

[6] = NCI Yeast Anticancer Drug Screen. Data for the mlh1 rad18 strain (AID 175); settings: S. cerevisiae mlh1 rad18 strain growth inhibition; at 50.0 µM; stronger effect = higher value
Outline: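 Read-out is yeast growth inhibition, calculated against vehicle-only controls. The compound was applied to a strain engineered with DNA damage repair alterations.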

Structure (SMILES)	growth inhibition [1]	growth inhibition [2] [%]	growth inhibition [3]	growth inhibition [4] [%]	growth inhibition [5] [%]	growth inhibition [6]
c1ccc(C2SCc3nc4cc5ccccc5cc4n32)cc1 (stereo unspecified)	-21.6%	6.4	17.1%	12	-17	16.8%
O=[N+]([O-])c1ccccc1OC1OC(CO)C(O)C(O)C1O (stereo unspecified)	-2.35%	-5.6	14.2%	-33.8	-14.8	7.2%
CC1(C)CC(=O)c2c([nH]c(=S)c(C#N)c2-c2ccc(Br)cc2)C1	-37.3%	-13.1	-27.4%	-11.8	-8.7	-42.1%
COc1ccc(/C=[N+](\[O-])c2ccccc2)cc1 (tested in a mixture with another compound)	-2%	8.2	4.1%	0.4	-10.8	8.35%
CCCCCCCCCCCCCCC1CC(=O)OC1=O (stereo unspecified)	-22.6%	-30.1	-9.55%	0.5	-10.8	-31.8%
O=Cc1cc(C=O)c2ccc(=O)[nH]c2n1	4.75%	0.5	-8.55%	0.65	-1.25	-3.5%
O=c1[nH]c2c(Cl)cccc2c2ccccc12	40.5%	18.9	-7.45%	-18.1	-17.9	14.3%
C=CCOC(=O)OCC=C	4%	-8.55	2%	-3.7	23.2	3.1%
O=C(Nc1ccccc1)Oc1ccc(C2CCCCC2)cc1	14.7%	22.1	8.2%	0.95	23.3	54.6%
CN(C)C(=O)OCC1COc2ccccc2O1 (stereo unspecified)	15%	-23.6	-23.1%	-70.2	-11.1	-12.6%
CCOC(=O)c1c[nH]c(=S)n(C)c1=O	-6.6%	-10.2	-6.65%	-14.1	0.4	2.1%
CC(=O)N(C(C)=O)n1c(Cc2ccc(C)cc2)nn(C(C)=O)c1=O	-26.9%	15.2	-16.9%	13.3	-1.75	-27.9%
CSc1ncnc2c1ncn2CC(=O)C1CCC2C3CCC4=CC(=O)CCC4(C)C3CCC12C (stereo unspecified)	7%	-48.2	-1.9%	-29.6	-28.9	16.4%
CC12CCC3C(CCC4CC(OC5CCCCO5)CCC43C)C1CC/C2=C/C#N (stereo unspecified)	29.4%	-7.5	10.1%	10.3	1.75	-2.65%
COc1ccc(SC/C(=N\NOS(=O)(=O)c2ccc(C)cc2)c2ccccc2)cc1	85.1% (active)	34.1	93.3% (active)	61	61	87.7% (active)
Cc1cc(=O)[nH]n1-c1ccc([N+](=O)[O-])cc1	6.15%	-2.4	5.3%	-9.8	-1.7	14.8%
CC(=O)OCC(=O)O[C@@H]1[C@H]2[C@@H](OC(=O)c3ccccc3)[C@@H](C)C[C@]2(O)[C@H](OC(C)=O)[C@@]2(C)C[C@]1(OC(C)=O)C[C@H]1C(=O)C(C)(C)[C@@H](OC(C)=O)[C@@H]12	-7.35%	8.2	-0.3%	-15.3	0.3	-17.8%
O=P(c1ccccc1)(c1ccccc1)c1ccccc1OCc1cccc(COc2ccccc2P(=O)(c2ccccc2)c2ccccc2)n1	-7.05%	-7.5	-11.7%	-21.9	-2.6	31.1%
CCCC(CCC)C(=O)[O-].CCCC(CCC)C(=O)[O-].CCCC(CCC)C(=O)[O-].CCCC(CCC)C(=O)[O-].[Cu+2].[Cu+2]	1.4%	13.4	-2.8%	19.9	20	14.2%
CC(=O)C(=Cc1c[nH]c2ccccc12)C(C)=O	31.7%	13.7	38.4%	9.65	35.4	31.6%
NNC(=S)N/N=C/c1ccco1	-9.6%	-9.7	-29.4%	-19.2	-8.7	-14.2%
